Data as given in PubChem BioAssay AID588466 (NMMLSC, 2011).
Several values for one entry are separate records, joined by “and”; a condition that tells them apart may be missing. Equal entries are not always repeated. Out of some 2,100 compounds screened, about 30 (1%) were called active.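 The calls were made as follows: active = compounds whose mean binding response over two repeats is below 75% of the DMSO control; inactive = the rest.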 Not all results are given here.

target: Desmoglein-3 (Homo sapiens) (UniProt P32926); assay: blockers of pemphigus antibody–desmoglein-3 interaction – biochemical, cherry pick 1, bead-based, flow cytometry, confirmation (AID 588466); settings: Protein G beads with DSG3, scFv-GFP binding, at 10 µM, hits give low values;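 also: 100% = 2% DMSO vehicle and 0% = excess soluble DSG3 blocking control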
Sequence (P32926 whole entry, looked up): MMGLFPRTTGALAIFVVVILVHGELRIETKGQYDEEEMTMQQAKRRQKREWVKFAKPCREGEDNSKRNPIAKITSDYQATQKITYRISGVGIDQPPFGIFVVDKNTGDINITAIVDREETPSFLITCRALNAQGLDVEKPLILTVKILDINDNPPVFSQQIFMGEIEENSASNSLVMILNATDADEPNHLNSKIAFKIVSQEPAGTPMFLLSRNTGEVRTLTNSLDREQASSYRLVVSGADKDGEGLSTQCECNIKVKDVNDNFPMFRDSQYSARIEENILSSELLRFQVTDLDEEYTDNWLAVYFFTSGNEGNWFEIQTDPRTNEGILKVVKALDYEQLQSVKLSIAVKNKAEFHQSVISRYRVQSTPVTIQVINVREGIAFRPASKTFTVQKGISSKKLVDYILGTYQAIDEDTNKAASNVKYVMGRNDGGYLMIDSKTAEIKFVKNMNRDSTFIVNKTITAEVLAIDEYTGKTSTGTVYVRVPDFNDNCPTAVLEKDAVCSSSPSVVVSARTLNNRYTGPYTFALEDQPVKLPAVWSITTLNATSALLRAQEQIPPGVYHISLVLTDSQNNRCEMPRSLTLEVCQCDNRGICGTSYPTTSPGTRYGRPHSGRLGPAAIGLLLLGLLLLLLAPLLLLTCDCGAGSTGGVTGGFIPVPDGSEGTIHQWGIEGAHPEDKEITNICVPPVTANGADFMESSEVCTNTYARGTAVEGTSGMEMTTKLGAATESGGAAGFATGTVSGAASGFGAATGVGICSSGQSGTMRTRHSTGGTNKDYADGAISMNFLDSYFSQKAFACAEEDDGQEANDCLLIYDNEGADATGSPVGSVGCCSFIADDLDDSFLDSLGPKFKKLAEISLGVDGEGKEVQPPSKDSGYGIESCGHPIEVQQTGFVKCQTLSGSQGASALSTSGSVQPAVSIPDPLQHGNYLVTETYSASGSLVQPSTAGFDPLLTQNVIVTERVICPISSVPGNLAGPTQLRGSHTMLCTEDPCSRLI

Binding response (% of DMSO), inactive:
CC1=C(C(N)=O)C(c2cccnc2)n2nc(SCc3ccccc3Cl)nc2N1 (configuration not stated) 103%
COc1ccc(C2=Nn3c(nnc3-c3ccccc3Cl)SC2)cc1OC1CCOC1 (configuration not stated) 91.3%
CC1=CCC2C(=O)N(c3ccc(C)c(Br)c3)C(=O)C2C1 (configuration not stated) 109%
CC(=O)Nc1nnc(CCS(=O)(=O)c2ccc(C)c(C)c2)s1 104%
COc1cccc(-c2nc(NCc3ccco3)c3ccccc3n2)c1O 89.5%
COc1ccc(NC(=O)c2ccc(NC(=O)CN3CCN(c4ccccc4)CC3)cc2)cc1 90.4%
CSCC[C@H](NC(=O)C1CCN(S(=O)(=O)c2ccc(C)cc2)CC1)C(=O)NCc1ccco1 106%
COc1ccc(OC)c(NS(=O)(=O)c2ccc(-c3coc(C)n3)cc2)c1 97.3%
C=CCNc1nc(-c2cccc(OC)c2O)nc2ccccc12 92.4%
COc1ccccc1CN(C)C[C@@H]1OCc2cnnn2CCCC(=O)N([C@@H](C)CO)C[C@H]1C 96.2%
COc1ccc(NC(=O)Cn2nnc(C(=O)NCc3ccccc3)c2N)cc1Cl 76.4%
O=C1c2ccc(-c3ccc(F)cc3OCc3ccccc3)cc2S(=O)(=O)c2cccc(C(=O)N3CCN(c4ncc(Br)cn4)CC3)c21 84.2%
O=C(Nc1ccc(NS(=O)(=O)c2ccccc2)cc1)c1ccc(Cl)cc1 49.9%
CCc1nnc(NC(=O)CCN(c2ccc(C)cc2)S(=O)(=O)c2ccccc2)s1 103%
N#Cc1c(-c2ccc(F)cc2)cc(-c2ccccc2)nc1SCC(=O)NCC(=O)O 99.8%
COc1ccc(S(=O)(=O)N2CCCCCC2)cc1NC(=O)CCNC(=O)c1ccc(Cl)cc1 107%
Nc1nc(SCc2nnc(SCC(=O)O)n2-c2ccccc2)nc2sc3c(c12)CCCC3 106%
CC(C)Oc1ccc(C(=O)Nc2ccc(NC(=O)c3ccco3)c(Cl)c2)cc1 100%
CCCCCC(=O)N1C[C@@H](O)[C@H](n2cc(-c3ccc(F)cc3)nn2)C[C@@H]1c1ccc(OC)cc1 99.7%
CCN(CC)c1ccc(/C=N/N2C(=O)c3ccccc3C2=O)cc1 102%
CCOC(=O)c1c(S(=O)(=O)NCC(C)c2ccccc2)c(C)n(C)c1C (configuration not stated) 97.9%
CC(=O)N1C(=O)/C(=C2\SC(=S)N(c3c(C)n(C)n(-c4ccccc4)c3=O)C2=O)c2ccccc21 87.6%
CN(CCC1CCOCC1)C(=O)C1CCC(=O)N(CCc2ccccc2)C1 (configuration not stated) 101%
Cc1ccc(N2CCN(S(=O)(=O)c3nnc(NC(=O)c4ccccc4)s3)CC2)cc1 98.7%
CC(C)c1ccccc1NS(=O)(=O)N(C)C 99.3%
Cc1ccc(Cn2cnc3c(nnn3Cc3ccc(Cl)cc3)c2=O)cc1 90% and 97.5%
Cc1ccccc1NC(=O)Nc1nc2ccc(S(C)(=O)=O)cc2s1 89.9%
NC(=O)CC(NC(=O)Cc1cccc2ccccc12)c1ccc(NCCOc2ccccc2)c([N+](=O)[O-])c1 (configuration not stated) 104%
CCCOC(=O)CSc1nc(N)c(C#N)c(CC)c1C#N 108%
Cc1ccc([C@H]2C[C@H](n3cc(C4CC4)nn3)[C@@H](O)CN2Cc2cccs2)cc1 119%
COc1ccc(-n2ccc(=O)c(C(=O)Nc3ccc(S(=O)(=O)Nc4nccs4)cc3)n2)cc1 99.6%
Fc1ccc2nc(C3CCCCN3Cc3nc(CC4CC4)no3)[nH]c2c1 (configuration not stated) 102%
COc1ccc(S(=O)(=O)N2CCN(CC(=O)Nc3cc(Cl)ccc3Cl)CC2)cc1 95%
O=C1CSC(c2ccncc2)N1Cc1ccco1 (configuration not stated) 106%
CN(C)c1nc(N)ncc1-c1ccc(Oc2ccccc2)cc1 83.8%
CC(C)CNC(=O)c1ccccc1NC(=O)CN(c1ccccc1)S(=O)(=O)N(C)C 102%
O=C(NCCCN1CCOCC1)c1cc2nc(-c3ccco3)cc(C(F)(F)F)n2n1 101%
Cc1ccc(Sc2ncccc2COC(=O)Nc2c(C)cccc2C)cc1 96.3%
COc1ccc(C(=O)Nn2c(C)nc3ccccc3c2=O)cc1Br 98%
Cc1ccc(S(=O)(=O)N2CCCCC2)cc1NC(=O)CCNC(=O)c1ccccc1Cl 98.5%
Cc1cc(=O)oc2cc(OCC(=O)OCC(=O)Nc3ccccc3Br)ccc12 112%
O=C(Nc1cccc(NC(=O)c2ccc(Cl)cc2)n1)c1ccc(Cl)cc1 100%
O=C(CN1CCN(S(=O)(=O)c2cc(Br)ccc2Br)CC1)NCc1ccccc1Cl 108%
COC(=O)c1ccc(N(C(=O)CNC(=O)c2ccco2)C(C(=O)NCC2CCCO2)c2ccc(OC)c(OC)c2)cc1 (configuration not stated) 104%
CCSc1nnc(NC(=O)CSc2nnc(CNC(=O)c3ccc(OC)cc3)o2)s1 102%
CCOC(=O)Cc1csc(NC(=O)COc2ccccc2)n1 99.8%
CCOC(=O)c1sc(NC(=O)C(CC)Sc2nccn2C)nc1C (configuration not stated) 105%
COc1ccc(CNS(=O)(=O)c2cn(C)c(=O)n(C)c2=O)cc1 95%
COc1ccc(CNC(=O)c2cnc(C)cn2)cc1 101%
CCOC(=O)c1cccc(NC(=O)c2ccc3c(c2)C(=O)N(CC2CCCO2)C3=O)c1 (configuration not stated) 103%
CN(c1ccc(C(=O)NC2CC3CCC2C3)cc1)S(C)(=O)=O (configuration not stated) 101%
O=[N+]([O-])c1ccc(OCc2cnc(Cl)s2)c([N+](=O)[O-])c1 107%
COc1ccc(-c2cc(=O)oc3cc(OCC(=O)Nc4ccccn4)ccc23)cc1 88.2%
CCOc1ccccc1NS(=O)(=O)c1ccc2[nH]c(=O)[nH]c2c1 89.3%
COc1ccc(S(=O)(=O)N2CCCCCC2)cc1N 100%
CCOc1c(Br)cc(C(=O)Nc2cccc(S(=O)(=O)N3CCOCC3)c2)cc1OC 102%
COc1ccc(NC(=O)CN(C)Cc2cccs2)cc1Cl 105%
